# Sfp inh – qHTS Assay for Inhibitors of Bacillus subtilis Sfp phosphopantetheinyl transferase (PPTase) | 4'-phosphopantetheinyl transferase ffp (Bacillus subtilis), Q9F4F7 | Biochemical Sfp PPTase activity, qHTS | Potency, µM, for the others: largest response in the series, negative = inhibition, actives largely listed as inhibitors | hit rate 3.5% among 310,000 | AID 1490, 2009;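 note: the enzyme is Sfp with the accession as filed and its product quenches rhodamine fluorescence; 0% = enzyme reaction without inhibitor and -100% = no enzyme wells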
#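 Sfp 15 nM + cpd, 15 min RT; start w/ rhodamine-CoA 5 uM, BHQ-2-YbbR 12.5 uM (final); 50 mM Hepes pH 7.6, 10 mM MgCl2, 0.01% NP-40, 0.01% BSA; read 525/598 nm at 0 and 30 min.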
# JMJD2A Tudor – qHTS Assay for Inhibitors of JMJD2A-Tudor Domain; AlphaScreen JMJD2A-Tudor / H3K4me3 peptide binding; Potency, µM (top dose mostly 114 µM), without a hit: at the top dose activity change, negative = inhibition, most hits filed as inhibitors; hit rate 4.4% among 390,000; AID 504339, 2011; note: % is set by controls: 0 for no effect and ±100 for the full control effect; nearly all actives have a fitted effect of over 50% in size
# BAZ2B inh – qHTS Assay for Inhibitors of BAZ2B; Potency, µM (top dose mostly 114 µM), for the others: at the highest dose activity change, negative = inhibition, actives largely listed as inhibitors; Bromodomain adjacent to zinc finger domain protein 2B (Homo sapiens), Q9UIF8; AID 504333, 2011; hit rate 4.4% among 360,000; AlphaScreen BAZ2B-H3K14Ac peptide displacement; note: % is set by controls: 0 for no effect and ±100 for the full control effect; nearly all actives have a fitted effect of over 60% in size
#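 BAZ2B 50 nM plus b-H3(5-23)K14Ac 50 nM, PBS pH 7.4/0.01% Tween-20, 30 min RT; compound added (max 110 uM), 30 min RT; streptavidin donor/Ni-chelate acceptor beads 10 ug/mL final, 20 min dark; AlphaScreen read.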
# HP1b chromo inh – HTS for Inhibitors of HP1-beta Chromodomain Interactions with Methylated Histone Tails; hit rate 0.56% among 390,000; Potency, µM (top dose mostly 114 µM), inactives show at the top dose activity change, negative = inhibition, actives largely listed as inhibitors; Chromobox protein homolog 1 (Homo sapiens), P83916; AlphaScreen HP1-beta / biotin-H3K9me3 peptide binding; note: nearly all actives have a fitted effect of over 70% in size
# Target sequence (P83916 whole entry, looked up): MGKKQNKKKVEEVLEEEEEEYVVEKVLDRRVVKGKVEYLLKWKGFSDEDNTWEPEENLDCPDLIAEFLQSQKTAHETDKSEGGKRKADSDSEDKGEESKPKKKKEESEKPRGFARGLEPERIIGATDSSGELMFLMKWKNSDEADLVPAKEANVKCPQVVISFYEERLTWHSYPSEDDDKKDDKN
#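 HP1-beta protein (50 nM final) preincubated 30 min at room temperature with biotinylated H3(1-18)K9me3 peptide (50 nM) in PBS pH 7.4, 0.01% Tween-20, then compound added for 30 min. AlphaScreen streptavidin donor/nickel chelate acceptor beads (10 ug/mL final), 30 min dark, luminescence read.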
# G9a block – qHTS Assay for Inhibitors of Histone Lysine Methyltransferase G9a; hit rate 8.8% among 350,000; AID 504332, 2011; Potency, µM (titrated, usually from 102 µM), for inactives: at the top dose activity, negative = inhibition, most hits filed as inhibitors; Histone-lysine N-methyltransferase EHMT2 (Homo sapiens), Q96KQ7; G9a H3K9 monomethylation, AlphaScreen, 2 h; note: % is set by controls: 0 for no effect and ±100 for the full control effect; nearly all actives have a fitted effect of over 75% in size
# Target sequence (Q96KQ7 913-1193 limits assumed): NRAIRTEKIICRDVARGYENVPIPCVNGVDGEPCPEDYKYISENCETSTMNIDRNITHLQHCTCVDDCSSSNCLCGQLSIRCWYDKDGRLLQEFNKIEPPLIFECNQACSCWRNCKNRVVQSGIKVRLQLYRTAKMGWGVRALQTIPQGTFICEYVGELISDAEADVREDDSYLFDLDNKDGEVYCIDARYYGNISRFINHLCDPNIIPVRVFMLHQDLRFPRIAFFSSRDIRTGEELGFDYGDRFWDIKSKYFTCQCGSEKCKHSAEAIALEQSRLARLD
#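 Chemiluminescent proximity detection of H3K9 monomethylation, read after 10 min bead incubation in the dark. Reaction: 20 nM G9a, 500 nM biotin-H3K9 peptide, 20 uM SAM cofactor, 2 h, room temperature, following 15 min enzyme-compound preincubation.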
# * = called active by the depositor; ? = inconclusive; . = no result shown; [ ] = dose if it differs, or a comment. Sampled rows, rich in hits. Any-hit rate of the full collection: about 12%. Calls come from the whole dose curve; as a rule, active = well fitted curve in the direction sought with a large enough effect; inconclusive = small, poorly fitted or top-dose-only effect, or another doubt; inactive = no such curve, though single readings can be large; an effect the other way counts as inactive or inconclusive. Potency is the fitted concentration of half-maximal effect.
SMILES,Sfp inh,JMJD2A Tudor,BAZ2B inh,HP1b chromo inh,G9a block
CN1CCc2c(sc3c2C(=O)NC(c2ccc(OC(=O)c4ccc(Cl)cc4)cc2)N3)C1 (centres undefined),.,-11%,?,22%,16µM*
Cc1cccc2nc(-c3ccc(N(C)C)cc3)c(Nc3ccc4c(c3)OCO4)n12,.,-29%,.,18%,2.2µM*
CCC1(C)CC2(CCCN(CCC(=O)c3ccccc3)C2)CCO1 (centres undefined),5%,-9%,1%,31%,50µM*
COc1cc(Cl)c(NC(=O)CN(C)S(=O)(=O)c2ccc3[nH]c4c(c3c2)CCCC4)c(OC)c1,.,?,-25%,9%,?
COc1ccc(N2C(=O)C3CC(C)=C(C)CC3C2=O)c(OC)c1 (centres undefined),26%,-12%,-5%,54%,-11%
Cc1ccc(NC(=S)N(CCN(C)C)C(C)c2cccnc2)cc1 (centres undefined),12%,-27%,-13%,7%,1%[59 µM]
O=C(/C=C/c1cc2ccccc2o1)c1ccccc1O,1%,20µM*,8.9µM*,?,.
O=C(CCCOc1ccc(Cl)cc1Cl)Nc1cccnc1,23%,-16%,5%,26%,45µM*
COc1ccccc1C1C(C(C)=O)=C(O)C(=O)N1CCc1ccccc1 (centres undefined),9%,-22%[57.1 µM],-38%,43%,45µM*
COC(=O)c1cc(NS(=O)(=O)c2ccc(N3CCOCC3)c([N+](=O)[O-])c2)cc(C(=O)OC)c1,-2%,?,?,-4%,?
CCOC(=O)C(=O)CC(=O)c1ccc2c(c1)OCCO2,-24%,-26%,50µM*,7%,20µM*
COc1ccccc1CNC(=O)C1CCC(=O)N1C(C)C (centres undefined),-8%,-5%,12%,82%,22%
CSC1=C(C#N)C(c2ccccc2Cl)C2=C(N1)c1ccccc1C2=O (centres undefined),-9%,32µM*,-31%[57.1 µM],?,16µM*
CCCCCCCC(=O)Nc1ccc(C(=O)N/N=C/c2cccc([N+](=O)[O-])c2)cc1,4%,-12%,-1%,22%,18%[59 µM]
COc1ccc(-c2cc(C)no2)cc1S(=O)(=O)NCCc1ccco1,21%,79µM*,?,-30%,7%[0.0925 µM]
Cc1ccc2nc(-c3ccc(NC(=O)CN(c4ccccc4C)S(C)(=O)=O)cc3)sc2c1,15%,-14%,7%,15%,-12%[59 µM]
CCOC(=O)c1ccc(S(=O)(=O)n2c(CN3CCCCC3)nc3ccccc32)cc1,5%,-14%,-32%,37%,50µM*
O=C(Cc1ccc(S(=O)(=O)N2CCOCC2)s1)Nc1nc2c(s1)CCCC2,-107%,56µM*,18µM*,?,.
CN1CCN(c2ncc3c(n2)CCN(Cc2ccc(Br)s2)C3)CC1,.,79µM*,-28%,11%,-6%[12.7 µM]
O=C(NCCc1ccccc1)C(=O)NCC1CCNCC1,3%,.,.,.,-2%
COc1ccccc1OCc1ccc(C(=O)Nc2ccncc2)o1,15%,-10%,5%,2%,0%[12.7 µM]
Oc1c(C(c2ccccc2Cl)N2CCCC2)ccc2cccnc12 (centres undefined),2%,20µM*,20µM*,-35%,11µM*
CN1CCc2c(sc(N)c2C(=O)O)C1,28µM*,-12%[11.4 µM],-17%,-13%,28µM*
Cc1ccc(S(=O)(=O)N2CCOCC2)cc1NC(=O)c1cc([N+](=O)[O-])ccc1N1CCOCC1,.,-25%,-6%,-6%,56µM*
O=c1[nH]c2ccccc2c(O)c1SCCO,79µM*,22µM*,50µM*,7%,.
SMILES,Sfp inh,JMJD2A Tudor,BAZ2B inh,HP1b chromo inh,G9a block
Cc1ccc(C(=O)C2=C(O)C(=O)N(Cc3cccnc3)C2c2cccc(Oc3ccccc3)c2)o1 (centres undefined),.,-30%,.,13%,.
O=C(CSc1nc2cccnc2n1Cc1ccccc1)N1CCCC1,15%,32µM*,-3%,?,20%
C[C@@H](C[C@H](N)C(=O)O)C(=O)O,79µM*,.,.,.,.
Cc1ccc(-c2nn(-c3ccccc3)cc2/C=N/n2c(-c3ccncc3)n[nH]c2=S)cc1,19%,?,-3%,17%,?
O=C(Nc1ccccc1N1CCCCC1)C1CCN(S(=O)(=O)c2cccc(C(F)(F)F)c2)CC1,.,-21%,12%,25%,-9%
O=C(C[n+]1ccc(CCSc2ccc(F)cc2)cc1)c1ccccc1,50µM*,?,5%,45µM*,22µM*
CCOC(=O)c1sc(NC(=O)CCN2CC(C)OC(C)C2)c(C(=O)OCC)c1C (centres undefined),18%,.,-9%,.,45µM*
O=C1C=C(NC2CC2)C2(CCCCC2)O1,5%,-3%,4%,28%,-4%
O=C(COc1cccnc1[N+](=O)[O-])NCc1cccs1,12%,-15%,-9%,13%,-15%
COC(=O)C1=C(C)N(Cc2ccc(C)cc2)C(=O)/C1=C\c1cc(OC)c(OC)c(OC)c1,-16%,11µM*,40µM*,-22%,25µM*
CCCN1CCN(CC(=O)Nc2nnc(CC)s2)CC1,-10%,7.1µM*,-2%,27%,.
Cc1ccc(Cn2ccnc2SCC(=O)NCc2ccc(F)cc2)cc1,.,-21%,-27%,14%[57 µM],-33%[59 µM]
CC(C)(C)OC(=O)N1CCC(NC(=O)c2nc[nH]c2C(=O)N2CCc3ccccc3C2)CC1,.,-27%,56µM*,28%,-2%[0.501 µM]
O=C(c1cc(-c2ccc(Cl)cc2)on1)N(Cc1ccc(F)cc1)Cc1ccco1,.,4%,11%,64%,13%[59 µM]
COc1ccc2c(CC(=O)NCc3ccc4c(c3)OCO4)coc2c1,11%,40µM*,50µM*,-19%,?
CC(=O)Nc1cc2c(c([N+](=O)[O-])c1C)C(C)(C)CC2(C)C,.,-10%,.,5%,.
O=C1CCN(Cc2ccc([N+](=O)[O-])cc2)CCN1CCO,11%,-17%,-8%,18%,.
Cc1ccc(C2C3=C(CCCC3=O)Nc3nc(SCC(=O)NCc4ccco4)[nH]c(=O)c32)cc1 (centres undefined),-1%,-10%,-15%,10%,-2%[2.33 µM]
NC(=O)NC(CC(=O)NCCCc1ccccc1)c1ccccc1Cl (centres undefined),5%,-6%,0%,7%,-24%
Cc1cc(S(=O)(=O)Nc2cc3c(cc2NCc2ccccc2)n(C)c(=O)n3C)ccc1F,.,-23%,?,4%,14µM*
COc1cc2c(cc1NCc1ccc3c(c1)OCO3)oc1ccccc12,?,?,32µM*,?,?
NS(=O)(=O)c1ccc(N2C(=O)C(=O)/C(=C(/O)c3ccccc3)C2c2ccc(Cl)cc2)cc1 (centres undefined),10%,-9%,7%,15%,50µM*
CCCC(=O)Nc1cc(C(=O)O)ccc1Sc1ccc(C)cc1,-10%,-12%,1%,34%,45µM*
CC(=O)OC(C(=O)N1CCN(c2ccc(F)cc2)CC1)c1ccccc1 (centres undefined),8%,-17%,-9%,40%,-39%[59 µM]
